From the supplement of paper PMC11732987, “Enantioselective OTUD7B fragment discovery through chemoproteomics screening and high-throughput optimisation” (Communications Chemistry, 2025)

How the values were obtained:
Experiment in all cases: log2 ratio of Biotin-Ahx-Ub-VS probe labelling (fragment/DMSO); higher = less target engagement (more negative = stronger competition), active = hit call of the paper (q ≤ 0.05, log2 ratio ≤ -1)
Conditions in all cases: compound concentration: 200 uM; treatment time: 3 h
USP34 = USP34 (UniProt Q70CQ2)
Outline: (§1)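 HEK293T lysate, 495 µg per sample in Tris/CHAPS/IGEPAL buffer with protease inhibitors, was treated in triplicate with fragment at 200 µM or vehicle for 3 h and then with Biotin-Ahx-Ub-VS at 0.5 µM final for 1 h. Labelled DUBs were NeutrAvidin-enriched, digested with LysC and trypsin, and run by diaPASEF LC-MS/MS. Spectronaut label-free quantities were global-median-normalised, and values are average log2 fragment/vehicle ratios by unpaired t-test on proteins with ≥2 unique peptides.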

USP36 = target: T1, USP36 (UniProt Q9P275)
T1 sequence (whole entry): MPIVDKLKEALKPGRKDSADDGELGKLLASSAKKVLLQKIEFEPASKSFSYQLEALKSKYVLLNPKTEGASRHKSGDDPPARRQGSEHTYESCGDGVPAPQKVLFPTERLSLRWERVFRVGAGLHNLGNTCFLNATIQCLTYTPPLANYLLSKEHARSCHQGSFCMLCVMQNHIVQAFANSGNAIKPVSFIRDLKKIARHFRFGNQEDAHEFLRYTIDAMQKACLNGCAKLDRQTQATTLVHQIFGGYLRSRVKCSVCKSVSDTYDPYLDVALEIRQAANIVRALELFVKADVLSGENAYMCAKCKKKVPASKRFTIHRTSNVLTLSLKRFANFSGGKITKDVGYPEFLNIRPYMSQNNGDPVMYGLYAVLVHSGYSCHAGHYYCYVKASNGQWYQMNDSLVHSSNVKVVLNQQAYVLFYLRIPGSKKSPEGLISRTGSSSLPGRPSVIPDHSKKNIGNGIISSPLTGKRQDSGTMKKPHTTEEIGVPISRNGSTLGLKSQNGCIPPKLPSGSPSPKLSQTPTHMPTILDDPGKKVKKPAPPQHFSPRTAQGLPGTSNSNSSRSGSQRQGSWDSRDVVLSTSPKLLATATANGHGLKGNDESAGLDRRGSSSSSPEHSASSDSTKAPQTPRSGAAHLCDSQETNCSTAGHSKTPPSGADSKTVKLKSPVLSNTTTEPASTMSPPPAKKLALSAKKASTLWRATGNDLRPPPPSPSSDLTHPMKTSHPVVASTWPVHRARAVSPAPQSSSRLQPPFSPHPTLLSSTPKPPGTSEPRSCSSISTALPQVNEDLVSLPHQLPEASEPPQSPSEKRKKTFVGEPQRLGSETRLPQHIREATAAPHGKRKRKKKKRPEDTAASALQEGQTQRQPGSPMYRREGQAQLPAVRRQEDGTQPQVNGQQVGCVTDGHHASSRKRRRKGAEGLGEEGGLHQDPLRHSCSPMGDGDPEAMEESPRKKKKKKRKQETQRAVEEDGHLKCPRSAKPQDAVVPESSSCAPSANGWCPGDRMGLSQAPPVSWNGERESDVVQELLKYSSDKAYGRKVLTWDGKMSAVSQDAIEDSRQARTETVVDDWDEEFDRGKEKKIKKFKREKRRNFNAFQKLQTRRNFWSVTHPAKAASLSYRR
Outline: as §1

USP38 = target: T2, USP38 (UniProt Q8NB14)
T2 sequence (whole entry): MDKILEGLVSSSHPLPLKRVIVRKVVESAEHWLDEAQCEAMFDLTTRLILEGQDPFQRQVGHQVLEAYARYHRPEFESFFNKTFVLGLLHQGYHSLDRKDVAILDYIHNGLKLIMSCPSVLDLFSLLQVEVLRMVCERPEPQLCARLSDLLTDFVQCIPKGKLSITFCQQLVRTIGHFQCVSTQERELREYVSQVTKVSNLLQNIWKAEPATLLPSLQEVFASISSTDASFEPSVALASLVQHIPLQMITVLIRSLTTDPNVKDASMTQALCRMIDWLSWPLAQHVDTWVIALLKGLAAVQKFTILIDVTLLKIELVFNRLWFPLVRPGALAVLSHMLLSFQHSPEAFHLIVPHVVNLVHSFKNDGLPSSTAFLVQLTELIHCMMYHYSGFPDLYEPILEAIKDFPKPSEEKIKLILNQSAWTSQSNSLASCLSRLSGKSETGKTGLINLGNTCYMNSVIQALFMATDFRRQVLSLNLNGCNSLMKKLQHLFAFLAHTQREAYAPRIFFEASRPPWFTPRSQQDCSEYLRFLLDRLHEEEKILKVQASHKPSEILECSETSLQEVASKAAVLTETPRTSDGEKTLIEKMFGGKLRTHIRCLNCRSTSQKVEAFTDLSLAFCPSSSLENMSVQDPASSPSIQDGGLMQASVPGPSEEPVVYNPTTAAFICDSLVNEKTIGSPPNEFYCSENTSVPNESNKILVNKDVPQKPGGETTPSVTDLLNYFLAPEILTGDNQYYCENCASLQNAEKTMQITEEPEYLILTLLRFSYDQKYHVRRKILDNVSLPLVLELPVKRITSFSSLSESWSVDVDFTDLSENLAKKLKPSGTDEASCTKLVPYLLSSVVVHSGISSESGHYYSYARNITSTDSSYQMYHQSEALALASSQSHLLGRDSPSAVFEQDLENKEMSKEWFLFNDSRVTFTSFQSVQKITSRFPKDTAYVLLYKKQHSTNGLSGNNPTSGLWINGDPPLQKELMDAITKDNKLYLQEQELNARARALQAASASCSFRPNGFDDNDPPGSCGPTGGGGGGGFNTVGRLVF
Outline: as §1

USP39 = target: T3, USP39 (UniProt Q53GS9)
T3 sequence (whole entry): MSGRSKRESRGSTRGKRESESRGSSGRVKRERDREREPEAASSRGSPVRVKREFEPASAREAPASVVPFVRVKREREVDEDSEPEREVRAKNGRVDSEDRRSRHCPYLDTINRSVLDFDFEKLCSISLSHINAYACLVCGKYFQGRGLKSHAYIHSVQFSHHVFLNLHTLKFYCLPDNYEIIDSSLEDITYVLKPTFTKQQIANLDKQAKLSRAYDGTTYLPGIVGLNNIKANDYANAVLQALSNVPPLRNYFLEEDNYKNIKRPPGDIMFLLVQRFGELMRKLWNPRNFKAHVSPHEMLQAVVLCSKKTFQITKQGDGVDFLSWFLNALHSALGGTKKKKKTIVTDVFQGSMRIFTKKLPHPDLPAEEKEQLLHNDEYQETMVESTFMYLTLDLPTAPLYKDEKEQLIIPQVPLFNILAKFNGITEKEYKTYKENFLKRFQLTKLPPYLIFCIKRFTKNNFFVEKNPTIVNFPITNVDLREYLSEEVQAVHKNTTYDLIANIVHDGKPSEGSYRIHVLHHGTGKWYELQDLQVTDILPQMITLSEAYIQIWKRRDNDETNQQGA
Outline: as §1

USP4 = target: T4, USP4 (UniProt Q13107)
T4 sequence (whole entry): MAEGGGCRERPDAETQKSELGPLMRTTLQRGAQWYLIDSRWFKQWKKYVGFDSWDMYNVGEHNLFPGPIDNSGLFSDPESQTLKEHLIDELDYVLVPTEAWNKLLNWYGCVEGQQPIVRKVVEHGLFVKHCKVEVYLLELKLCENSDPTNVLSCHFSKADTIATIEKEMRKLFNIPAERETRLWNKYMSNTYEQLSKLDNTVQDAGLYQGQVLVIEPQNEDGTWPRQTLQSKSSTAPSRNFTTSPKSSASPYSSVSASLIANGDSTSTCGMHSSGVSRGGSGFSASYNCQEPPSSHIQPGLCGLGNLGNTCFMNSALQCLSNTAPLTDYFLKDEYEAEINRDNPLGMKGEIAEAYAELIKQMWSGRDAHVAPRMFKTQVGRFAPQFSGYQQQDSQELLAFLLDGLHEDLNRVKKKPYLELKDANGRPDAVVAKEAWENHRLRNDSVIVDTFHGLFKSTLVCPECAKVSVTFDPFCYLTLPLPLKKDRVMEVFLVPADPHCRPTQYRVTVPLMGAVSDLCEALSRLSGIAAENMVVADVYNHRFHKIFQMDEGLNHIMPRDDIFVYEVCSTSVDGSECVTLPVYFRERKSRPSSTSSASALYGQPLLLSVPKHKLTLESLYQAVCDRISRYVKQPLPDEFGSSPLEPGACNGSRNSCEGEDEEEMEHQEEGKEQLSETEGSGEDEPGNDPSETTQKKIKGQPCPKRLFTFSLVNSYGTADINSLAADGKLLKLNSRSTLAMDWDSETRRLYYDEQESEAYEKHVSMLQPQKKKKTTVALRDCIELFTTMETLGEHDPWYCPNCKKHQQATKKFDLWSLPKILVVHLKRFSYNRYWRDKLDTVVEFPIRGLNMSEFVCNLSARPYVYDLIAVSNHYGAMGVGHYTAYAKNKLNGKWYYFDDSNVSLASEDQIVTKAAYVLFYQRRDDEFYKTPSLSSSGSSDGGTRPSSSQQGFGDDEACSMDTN
Outline: as §1

Measured: log2 ratio of Biotin-Ahx-Ub-VS probe labelling

Chain of USP34 (Q70CQ2 whole entry, the tested form may be a part): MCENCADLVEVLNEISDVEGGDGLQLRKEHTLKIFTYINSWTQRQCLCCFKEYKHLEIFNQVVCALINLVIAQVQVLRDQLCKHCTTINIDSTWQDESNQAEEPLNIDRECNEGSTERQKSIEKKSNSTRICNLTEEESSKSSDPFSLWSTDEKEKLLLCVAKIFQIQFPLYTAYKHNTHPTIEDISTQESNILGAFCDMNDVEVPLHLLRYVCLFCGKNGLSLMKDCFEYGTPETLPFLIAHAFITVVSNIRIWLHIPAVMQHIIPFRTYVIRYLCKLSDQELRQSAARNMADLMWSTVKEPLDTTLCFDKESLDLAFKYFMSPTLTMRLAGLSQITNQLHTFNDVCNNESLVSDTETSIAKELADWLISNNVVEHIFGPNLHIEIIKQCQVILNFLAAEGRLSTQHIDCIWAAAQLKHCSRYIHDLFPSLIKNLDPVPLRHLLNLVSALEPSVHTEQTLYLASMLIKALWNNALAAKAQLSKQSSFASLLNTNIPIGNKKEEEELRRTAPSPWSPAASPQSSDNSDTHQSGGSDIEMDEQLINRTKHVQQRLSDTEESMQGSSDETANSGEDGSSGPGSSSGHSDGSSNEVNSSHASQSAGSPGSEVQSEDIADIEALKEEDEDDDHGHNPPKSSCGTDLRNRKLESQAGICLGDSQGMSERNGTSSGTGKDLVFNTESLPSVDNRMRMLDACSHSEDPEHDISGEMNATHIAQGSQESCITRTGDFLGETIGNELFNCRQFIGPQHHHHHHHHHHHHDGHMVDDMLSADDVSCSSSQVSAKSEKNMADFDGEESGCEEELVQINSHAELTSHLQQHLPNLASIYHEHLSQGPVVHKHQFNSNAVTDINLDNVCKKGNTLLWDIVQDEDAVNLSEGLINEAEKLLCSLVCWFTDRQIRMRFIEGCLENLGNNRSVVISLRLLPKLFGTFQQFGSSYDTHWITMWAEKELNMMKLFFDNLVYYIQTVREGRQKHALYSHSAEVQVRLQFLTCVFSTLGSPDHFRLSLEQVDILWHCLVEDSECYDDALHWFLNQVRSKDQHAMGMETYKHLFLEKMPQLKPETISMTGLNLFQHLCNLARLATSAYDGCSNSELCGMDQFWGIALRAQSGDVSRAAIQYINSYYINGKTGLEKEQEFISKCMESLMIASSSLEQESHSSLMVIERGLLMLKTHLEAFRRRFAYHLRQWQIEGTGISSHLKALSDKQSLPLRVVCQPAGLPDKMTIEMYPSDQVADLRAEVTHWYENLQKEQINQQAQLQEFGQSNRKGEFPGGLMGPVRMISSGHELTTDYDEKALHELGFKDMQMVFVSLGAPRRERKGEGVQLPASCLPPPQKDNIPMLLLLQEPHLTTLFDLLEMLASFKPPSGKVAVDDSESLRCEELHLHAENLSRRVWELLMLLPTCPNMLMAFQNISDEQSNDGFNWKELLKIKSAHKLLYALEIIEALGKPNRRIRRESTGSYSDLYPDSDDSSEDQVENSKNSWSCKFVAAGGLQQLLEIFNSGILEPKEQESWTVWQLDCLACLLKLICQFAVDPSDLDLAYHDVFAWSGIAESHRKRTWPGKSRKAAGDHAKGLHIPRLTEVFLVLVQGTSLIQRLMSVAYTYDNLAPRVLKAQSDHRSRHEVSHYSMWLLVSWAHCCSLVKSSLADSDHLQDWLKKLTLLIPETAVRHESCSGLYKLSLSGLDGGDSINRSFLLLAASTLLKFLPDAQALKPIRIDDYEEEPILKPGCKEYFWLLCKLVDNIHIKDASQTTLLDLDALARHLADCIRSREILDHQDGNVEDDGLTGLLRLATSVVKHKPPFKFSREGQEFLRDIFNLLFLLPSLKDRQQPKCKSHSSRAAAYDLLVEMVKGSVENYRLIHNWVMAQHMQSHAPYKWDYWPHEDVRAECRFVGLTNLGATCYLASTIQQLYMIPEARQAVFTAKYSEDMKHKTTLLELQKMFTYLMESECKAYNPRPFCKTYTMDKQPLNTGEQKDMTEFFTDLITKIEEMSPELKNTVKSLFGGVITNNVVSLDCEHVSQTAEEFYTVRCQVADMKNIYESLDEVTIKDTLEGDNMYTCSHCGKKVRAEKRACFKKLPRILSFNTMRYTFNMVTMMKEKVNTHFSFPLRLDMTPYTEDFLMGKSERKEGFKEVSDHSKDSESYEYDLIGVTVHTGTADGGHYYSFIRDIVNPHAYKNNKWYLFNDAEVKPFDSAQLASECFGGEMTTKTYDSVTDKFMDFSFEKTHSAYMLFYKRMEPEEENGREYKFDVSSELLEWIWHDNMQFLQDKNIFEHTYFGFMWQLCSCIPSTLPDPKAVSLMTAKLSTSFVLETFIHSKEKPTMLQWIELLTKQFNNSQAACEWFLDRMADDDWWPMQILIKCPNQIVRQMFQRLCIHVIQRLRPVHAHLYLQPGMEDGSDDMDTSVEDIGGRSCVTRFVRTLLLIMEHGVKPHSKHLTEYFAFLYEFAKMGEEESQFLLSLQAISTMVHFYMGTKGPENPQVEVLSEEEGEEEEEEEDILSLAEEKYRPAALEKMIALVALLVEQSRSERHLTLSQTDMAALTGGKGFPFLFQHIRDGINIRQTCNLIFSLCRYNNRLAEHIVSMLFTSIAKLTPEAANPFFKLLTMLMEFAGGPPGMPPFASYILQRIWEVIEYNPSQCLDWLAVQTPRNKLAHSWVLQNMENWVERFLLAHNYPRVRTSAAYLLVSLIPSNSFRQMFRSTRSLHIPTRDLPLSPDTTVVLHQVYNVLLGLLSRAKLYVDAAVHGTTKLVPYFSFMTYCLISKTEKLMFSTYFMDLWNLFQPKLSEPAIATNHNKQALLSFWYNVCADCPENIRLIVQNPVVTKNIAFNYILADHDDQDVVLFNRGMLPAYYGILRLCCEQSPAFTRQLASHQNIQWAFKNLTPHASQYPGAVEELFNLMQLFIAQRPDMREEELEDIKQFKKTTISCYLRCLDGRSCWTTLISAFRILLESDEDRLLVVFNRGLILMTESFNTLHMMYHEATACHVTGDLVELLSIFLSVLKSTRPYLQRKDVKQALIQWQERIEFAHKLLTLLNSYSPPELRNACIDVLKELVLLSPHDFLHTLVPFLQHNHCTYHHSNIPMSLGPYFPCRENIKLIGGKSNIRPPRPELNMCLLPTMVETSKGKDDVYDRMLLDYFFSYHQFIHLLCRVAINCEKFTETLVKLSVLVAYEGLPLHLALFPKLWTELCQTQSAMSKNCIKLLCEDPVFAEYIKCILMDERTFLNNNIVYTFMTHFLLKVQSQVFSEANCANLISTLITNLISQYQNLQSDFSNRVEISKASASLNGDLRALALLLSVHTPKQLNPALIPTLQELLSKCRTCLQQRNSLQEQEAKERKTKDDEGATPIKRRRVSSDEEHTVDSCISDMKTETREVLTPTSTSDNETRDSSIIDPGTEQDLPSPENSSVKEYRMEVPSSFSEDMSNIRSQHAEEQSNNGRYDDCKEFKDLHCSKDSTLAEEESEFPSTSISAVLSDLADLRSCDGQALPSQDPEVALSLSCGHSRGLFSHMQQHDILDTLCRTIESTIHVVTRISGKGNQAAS

O=C(CCl)NCc1cccc(F)c1
inactive: USP34 -0.0351 | USP36 -0.312 | USP38 0.0703 | USP39 -0.114 | USP4 -0.0159
